The list is not random: actives were taken first. Their share in the collection is about 12%.
Cl transport mod = KCC2 (human) Cl- transport modulation. Q9H2X9. KCC2 cells, thallium flux FluoZin-2 fluorescence. B-score of Tl+ flux slope (higher = more flux/activation; lower = inhibition) at 10 µM. hit rate 2.2% among 190,000. AID 1456;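 active means thallium flux slope and its plate-corrected score both differing from the plate sample mean at a set confidence after two filtering rounds, in either direction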;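 further: slope of fluorescence scaled to starting intensity during 10 to 20 s after thallium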
Target sequence (Q9H2X9 whole entry, looked up): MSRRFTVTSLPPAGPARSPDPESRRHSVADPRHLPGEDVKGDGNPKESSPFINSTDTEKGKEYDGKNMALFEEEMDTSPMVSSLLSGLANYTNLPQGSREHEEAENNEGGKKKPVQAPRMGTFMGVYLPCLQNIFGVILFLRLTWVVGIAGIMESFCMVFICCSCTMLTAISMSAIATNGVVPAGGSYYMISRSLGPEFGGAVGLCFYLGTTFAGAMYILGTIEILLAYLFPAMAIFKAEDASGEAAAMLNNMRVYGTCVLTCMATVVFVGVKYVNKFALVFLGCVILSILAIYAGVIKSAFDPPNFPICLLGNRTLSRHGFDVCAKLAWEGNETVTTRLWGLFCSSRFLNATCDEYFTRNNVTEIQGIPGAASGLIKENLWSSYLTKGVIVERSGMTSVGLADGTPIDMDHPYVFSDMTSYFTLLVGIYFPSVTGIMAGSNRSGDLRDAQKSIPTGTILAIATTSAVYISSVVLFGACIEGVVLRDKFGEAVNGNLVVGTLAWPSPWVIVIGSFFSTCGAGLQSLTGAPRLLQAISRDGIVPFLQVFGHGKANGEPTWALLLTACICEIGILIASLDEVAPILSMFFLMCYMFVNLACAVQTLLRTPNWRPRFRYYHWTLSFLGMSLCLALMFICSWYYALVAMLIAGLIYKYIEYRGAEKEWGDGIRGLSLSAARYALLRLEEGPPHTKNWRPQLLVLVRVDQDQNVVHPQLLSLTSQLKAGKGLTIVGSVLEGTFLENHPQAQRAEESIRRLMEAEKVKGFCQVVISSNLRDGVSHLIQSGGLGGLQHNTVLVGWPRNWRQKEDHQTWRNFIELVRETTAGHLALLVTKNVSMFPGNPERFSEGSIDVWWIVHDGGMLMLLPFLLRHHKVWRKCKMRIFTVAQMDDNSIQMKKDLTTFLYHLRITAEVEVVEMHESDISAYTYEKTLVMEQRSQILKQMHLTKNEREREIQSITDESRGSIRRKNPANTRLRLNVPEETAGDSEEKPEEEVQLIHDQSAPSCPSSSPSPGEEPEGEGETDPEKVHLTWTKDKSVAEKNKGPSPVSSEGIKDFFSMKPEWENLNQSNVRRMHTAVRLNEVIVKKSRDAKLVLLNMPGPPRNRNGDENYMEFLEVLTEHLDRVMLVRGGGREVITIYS
ROMK mod = modulates human ROMK potassium channel activity; Tet-inducible ROMK, thallium flux fluorescence; actives lie on both sides; B-score at 10 µM; hit rate 2% among 130,000;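 active means signal ratio slope over the read window, or its plate-corrected B-score, at least 3 SD from the plate mean, either direction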;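 further: B-score of the F/F0 ratio slope over 7 to 12 s after thallium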
WT yeast gro inh = growth inhibition of WT yeast, mitochondrial fusion screen. mitochondrial fusion phenotypic screen, WT strain. inhibition, % at 10 µM. hit rate 2.1% among 190,000; in the data active means inhibition above about 58%; tested in S. cerevisiae
Insulin prom inh = TRM-6 insulin promoter activity inhibition | inhibition, % at 2 µM | TRM-6 cells (human fetal islet line), insulin promoter-eGFP reporter, imaging; reporter expression induced with tamoxifen | hit rate 0.9% among 130,000 | AID 1273;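 active means inhibition above the mean plus 3 SD, with well images judged a real hit on visual review, cut at about 60% in these data, passing the limit was not always enough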
Insulin prom up = MIN6 insulin promoter up-regulation | MIN6 insulin promoter-GFP reporter, high-content imaging; active compounds read high | z-score at 5 µM | hit rate 0.3% among 190,000;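 active means z-score above 3 at 5 µM with at least 500 cells counted in the well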
Lmaj promast = Leishmania major promastigote growth inhibition; Leishmania major promastigotes, resazurin fluorescence viability; AID 1063; inhibition, % at 10 µM; hit rate 9% among 200,000; in the data active means inhibition above about 50%;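 further: promastigotes grown with compound for 44 hours at 28 °C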
Active calls of the source: *; i = inactive; . = not tested or not shown.

SMILES	Cl transport mod	ROMK mod	WT yeast gro inh	Insulin prom inh	Insulin prom up	Lmaj promast
Nn1c(Cc2cccc3ccccc23)nnc1SCCOc1ccc(Br)cc1	-1.7	-1.6	68*	-64	0.84	9
Cc1oc(-c2cccc(Cl)c2)nc1CN1CCC(C(=O)N2CCN(c3ccccn3)CC2)CC1	.	.	9	.	.	.
Cc1ccc(S(=O)(=O)Nc2cc(C(C)C)c(O)cc2C)cc1	-0.85	.	-14	-2	0.39	76*
O=C(c1ccc(S(=O)(=O)c2ccccc2Cl)c([N+](=O)[O-])c1)N1CCN(Cc2ccccc2)CC1	-0.28	-0.3	3	34	.	76*
S=C(NC1CCCCC1)N(CCc1ccccc1)CCc1ccccc1	-0.76	.	62*	.	-1.3	18
COc1cc(C2c3sc(=O)[nH]c3SC3C(=O)N(c4ccc(Br)cc4)C(=O)C32)ccc1O (centres undefined)	.	.	.	.	0.61	.
CCOC(=O)c1c(NC(=O)C2CCN(S(=O)(=O)c3cccs3)CC2)sc(C)c1C	-0.48	-0.0066	75*	-454	-1.7	1
CN1/C(=C\C(=O)COC(=O)c2ccc([N+](=O)[O-])o2)C(C)(C)c2ccccc21	-0.8	0.32	94*	.	0.57	81*
CCNc1nc(N2CCCC2)nc(N2CCCC2)n1	-0.14	0.0098	13	.	-3	73*
Clc1ccc(N/N=C/c2cccnc2)cc1	-0.74	.	59*	.	0.29	62*
Cn1c(CN2CCCCC2)nc2cc(NC(=O)c3cccc(Br)c3)ccc21	0.055	-1.8	15	-30	1.1	98*
O=C(c1ccccc1Cl)N1CCC(c2nc3c(nnn3Cc3ccco3)c(=O)[nH]2)CC1	-0.2	.	2	.	-0.42	-7
CNS(=O)(=O)c1cc(O)c2c(S(=O)(=O)NC)cccc2c1	-0.3	.	1	12	-0.21	-7
Cc1nc2cc(-c3cccc(F)c3)nn2c(C)c1CCC(=O)NC(C)c1ccc2c(c1)OCCO2 (centres undefined)	-0.88	-0.012	1	-20	-2.3	97*
Cc1ccc2oc(C(Cl)(Cl)Cl)cc(=O)c2c1	-0.92	-1.1	37	.	0.53	56*
C=CCSc1nc2ccccc2n1C(=O)/C=C/c1cc(OC)c(OC)c(OC)c1	0.53	.	.	29	.	5
CCN(CC)CCN1C(=O)C(O)=C(C(C)=O)C1c1ccc(OC)c(OC)c1 (centres undefined)	.	-0.32	13	.	0.49	-5
CNc1cnn(-c2ccc(C)cc2)c(=O)c1Sc1ccc(C)cc1	1.3	-0.26	1	-16	-0.15	8
Cc1cccc(NS(=O)(=O)c2ccc3nc(-c4ccccc4)[nH]c3c2)c1C	-0.018	0.84	-12	-15	-0.19	59*
OCCCNCc1ccc(-c2ccccc2)cc1	0.67	-0.1	-10	.	0.07	92*
COc1ccc(NC(=O)C2CCCN(S(=O)(=O)c3cccnc3)C2)c(OC)c1 (centres undefined)	0.27	.	11	.	0.3	-8
CC(=O)Nc1ccc(Nc2nnc(-c3ccc(C)c(S(=O)(=O)NCC4CCCO4)c3)c3ccccc23)cc1 (centres undefined)	0.68	.	.	.	-0.16	.
CC(C)(C)c1ccc(NC(=S)NCCc2ccccn2)cc1	-0.57	.	.	.	0.28	.
CC(Oc1ccc(Cl)cc1Cl)C(=O)NCCCCc1ccccc1 (centres undefined)	-2.2	.	61*	-29	-0.08	5
COc1ccc(/C=N/NC(=O)c2ccn[nH]2)cc1COc1ccc(F)cc1	-0.25	.	12	.	-0.01	26
SMILES	Cl transport mod	ROMK mod	WT yeast gro inh	Insulin prom inh	Insulin prom up	Lmaj promast
CCCOc1ccc(Cn2cnc3ccccc32)cc1	-0.55	.	2	12	-5.6	88*
O=S(=O)(O)c1nc2ccccc2n1Cc1ccccc1	-0.09	.	2	46	0.56	-8
Cc1cc(S(=O)(=O)NCC(C)C)ccc1OCC(=O)NCC1CCCO1 (centres undefined)	0.4	0.042	-19	-16	-0.13	59*
O=S(=O)(c1ccc(F)c(F)c1)N1CCN(Cc2ccc3c(c2)OCO3)CC1	1.1	-1.6	-6	6	-0.95	78*
COc1cc(/C=C(\C#N)C(=O)N2CCOCC2)ccc1OCc1ccccc1	-0.19	0.015	-25	.	0.56	-1
Nc1nnc(CSCc2ccc(Cl)cc2Cl)s1	-0.22	0.24	10	-32	0.18	-1
Oc1ccc(Cl)cc1C=Nc1ccc2c3c(cccc13)CC2	0.031	0.53	-6	-148	-0.49	84*
COc1cc(NC(=O)c2ccc3snnc3c2)cc(OC)c1	0.024	-0.36	.	.	-0.45	.
O=C(COc1ccc(Cl)cc1Cl)NCCCCc1ccccc1	-0.0023	.	76*	-14	0.45	-6
CSc1ccccc1NC(=O)CN(C)S(=O)(=O)c1ccc(F)cc1	-0.19	1.1	-7	29	-0.32	-5
COc1ccc(-c2nc3ccccn3c2/N=C/c2ccc(OC)c(OC)c2)cc1O	-0.95	-0.25	-4	-26	-0.35	60*
O=C(NCC1OCCc2ccccc21)c1cc(COc2ccc(F)cc2Cl)on1 (centres undefined)	-0.91	1.1	1	.	0.47	-1
Cc1cc(Cl)ccc1OCC(=O)NCCC(=O)O	.	-0.0012	-3	43	-0.08	-7
C/C(=N\NC(=O)c1nn(C)cc1Br)c1cccc(NC(=O)C(C)(C)C)c1	-0.013	-0.049	-2	9	0.43	22
CCCOc1ccc(N2C(=O)CC(N(CCc3ccc(OC)c(OC)c3)C(=S)Nc3ccccc3)C2=O)cc1 (centres undefined)	0.33	0.68	0	.	-1.1	45
Cn1c(C(=O)OC(C(=O)NC(C)(C)C)c2cccnc2)cc2sccc21 (centres undefined)	-1.1	0.94	-15	.	0.03	95*
CCOc1nc(N=C(N)N)nc2c(C)cccc12	0.45	0.0044	-14	.	-0.2	100*
CCc1cccc(OCCCCN(CC)CC)c1	-3.6	-0.4	.	-45	.	98*
CCOC(=O)c1cccc(Nc2ncnc3ccc(C)cc23)c1	-1.5	.	16	27	-1	56*
Cc1cccc(NC(=S)N(C)Cc2cn(C)c3ccccc23)c1	-0.9	-0.0091	72*	26	-0.26	69*
CN1CCN(c2cc(N3CCc4ccccc4C3)c(F)cc2[N+](=O)[O-])CC1	0.31	.	87*	17	-0.53	76*

Compound activity: PubChem BioAssay, several laboratories
